Records with an inconclusive call do not appear. A call without a number means that no potency is given here. The source made the active and inactive calls. The call rests on the fitted dose curve; in most records, active means well fitted cell-killing curve with a large enough effect in the repeat runs; inconclusive means weak or mixed curves, or effect the other way; inactive means no such curve, though single readings can be large or run the other way.
Potency means the concentration at half of the fitted maximal effect.

The test is described as follows: qHTS assay to identify aromatase inhibitors - cell viability counter screen (AID 743084).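 Further: cells stimulated with testosterone during compound exposure; nearly all actives have a fitted effect of over 55% in size.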 The conditions noted are these: MCF-7 aro ERE viability, CellTiter-Fluor, 24 h; series mostly up to 70.3 µM.
Turning to `O=C(O)c1nc(=O)[nH]c(=O)[nH]1`, the Potency result was “inactive”. As for `CC(=O)N=c1sc(S(N)(=O)=O)nn1C`, the entry is “inactive”; as for `C[N@+]12CCCC[C@@H]1CCC(=C(c1cccs1)c1cccs1)C2`, “inactive”. Consider `CC[C@@]1(O)C[C@H](O[C@H]2C[C@H](N(C)C)[C@H](O[C@H]3C[C@H](O)[C@H](O[C@H]4CCC(=O)[C@H](C)O4)[C@H](C)O3)[C@H](C)O2)c2c(cc3c(c2O)C(=O)c2c(O)cccc2C3=O)[C@H]1C(=O)OC`, for which the Potency is 26.6 µM (active). For the molecule `C/C1=C2N=C(/C=C3N=C(/C(C)=C4\[N-][C@@](C)([C@@H]5N=C1[C@](C)(CCC(=O)NCC(C)OP(=O)(O)O[C@H]1[C@@H](O)[C@@H](n6cnc7cc(C)c(C)cc76)O[C@@H]1CO)[C@H]5CC(N)=O)[C@@](C)(CC(N)=O)[C@@H]4CCC(N)=O)[C@@](C)(CC(N)=O)[C@@H]\3CCC(N)=O)C(C)(C)[C@@H]/2CCC(N)=O.CC(=O)O.[Co]` (stereo not given in full), the Potency is 23.7 µM (active). The value for `CC1(C)S[C@@H]2[C@H](NC(=O)C(C(=O)O)c3ccsc3)C(=O)N2[C@H]1C(=O)O` (stereo not given in full) was “inactive”; that for `CCCCC/C=C\CCC(=O)N[C@H]1[C@H](Oc2c3cc4cc2Oc2ccc(cc2Cl)[C@@H](O[C@@H]2O[C@H](CO)[C@@H](O)[C@H](O)[C@H]2NC(C)=O)[C@@H]2NC(=O)[C@H](NC(=O)[C@@H]4NC(=O)[C@H]4NC(=O)[C@@H](Cc5ccc(c(Cl)c5)O3)NC(=O)[C@H](N)c3ccc(O)c(c3)Oc3cc(O)cc4c3)c3ccc(O)c(c3)-c3c(O[C@H]4O[C@H](CO)[C@@H](O)[C@H](O)[C@@H]4O)cc(O)cc3[C@@H](C(=O)O)NC2=O)O[C@H](CO)[C@@H](O)[C@@H]1O` was “inactive”.

For the molecule `O=C(O)C1=C(CSc2nnnn2CS(=O)(=O)O)CS[C@@H]2[C@H](NC(=O)[C@H](O)c3ccccc3)C(=O)N12`, the Potency result is “inactive”. For `CCOc1ccc(N=Nc2ccc(N)cc2N)cc1`, the Potency is 21.1 µM (active). For `O=C(O)[C@H]1/C(=C/CO)O[C@@H]2CC(=O)N21`, the Potency entry is “inactive”. Consider `CNCC(O)c1ccc(OC(=O)C(C)(C)C)c(OC(=O)C(C)(C)C)c1` (stereo not given), for which the Potency result was “inactive”. Regarding `COc1cc(-c2ccc(-[n+]3nc(-c4ccccc4)nn3-c3ccc([N+](=O)[O-])cc3)c(OC)c2)ccc1-[n+]1nc(-c2ccccc2)nn1-c1ccc([N+](=O)[O-])cc1`, the Potency is 29.8 µM (active). With `CCOC(=O)O[C@]1(C(=O)COC(=O)CC)CC[C@H]2[C@@H]3CCC4=CC(=O)C=C[C@]4(C)[C@H]3[C@@H](O)C[C@@]21C`, the Potency entry is “inactive”. Consider `CC[C@H](C)[C@@H]1NC(=O)[C@H](Cc2ccc(O)cc2)NC(=O)[C@@H](N)CSSC[C@@H](C(=O)N2CCC[C@H]2C(=O)N[C@@H](CC(C)C)C(=O)NCC(N)=O)NC(=O)[C@H](CC(N)=O)NC(=O)[C@H](CCC(N)=O)NC1=O`, for which the Potency result is “inactive”. For `NS(=O)(=O)c1cc2c(cc1Cl)NC(Cc1ccccc1)NS2(=O)=O` (stereo not given), the Potency result was “inactive”. Consider `C[N+]1(C)[C@@H]2CC(OC(=O)C(O)(c3cccs3)c3cccs3)C[C@H]1[C@@H]1O[C@@H]12` (stereo not given in full), for which the Potency entry was “inactive”. `CC(C)[C@@H]1CC[C@@H](C)C[C@H]1OC(=O)c1ccccc1O`: the Potency entry is “inactive”.

`CC(C)[C@@H](N)C(=O)O`: the Potency entry is “inactive”. Regarding `CC(C)(C)CC(C)(C)c1cc(Cc2cc(C(C)(C)CC(C)(C)C)cc(-n3nc4ccccc4n3)c2O)c(O)c(-n2nc3ccccc3n2)c1`, the Potency entry is “inactive”. For `COc1ccc(C[C@H](C)NC[C@@H](O)c2ccc(O)c(NC=O)c2)cc1`, the Potency result was “inactive”. As for `CCCCCCCCCCCCCCCC(=O)OCC(COC(=O)CCCCCCCCCCCCCCC)OC(=O)CCCCCCCCCCCCCCC`, the entry is “inactive”.

As for `CCOC(=O)[C@H](CS)NCCN[C@@H](CS)C(=O)OCC`, the Potency result was “inactive”.

As to `CCN(CC)CCOCCOC(=O)C(CC)(CC)c1ccccc1`, the Potency result is “inactive”.

Consider `CC(=O)N(CC(C)C(=O)O)c1c(I)cc(I)c(N)c1I` (stereo not given), for which the Potency entry is “inactive”. For `O=C(O)c1ccc(NC(=O)[C@H](Cc2ccc(O)cc2)NC(=O)c2ccccc2)cc1`, the Potency result is “inactive”. In the case of `Clc1cc(Cl)c(OCC#CI)cc1Cl`, the Potency was 21.1 µM (active). Take `CC(=O)Nc1ccc(OC(=O)c2ccccc2O)cc1`: the Potency entry is “inactive”.

`FC(F)(F)C(F)(F)C(F)(F)C(F)(F)C(F)(F)C(F)(F)F`: the Potency entry was “inactive”. `O=C(OC[C@H]1O[C@](O)(COC(=O)c2cccnc2)[C@@H](OC(=O)c2cccnc2)[C@@H]1OC(=O)c1cccnc1)c1cccnc1`: the Potency entry is “inactive”. As for `CCC(Cc1c(I)cc(I)c(O)c1I)C(=O)O` (stereo not given), the entry is “inactive”.

(Values after PubChem BioAssay (Tox21).)
